# Inconclusive results are not listed. A call without a number means that no potency is given here. A number with no mark means an inactive call. Active and inactive are the calls of the source. Calls come from the whole dose curve; as a rule, active = well fitted curve in the direction sought with a large enough effect; inconclusive = small, poorly fitted or top-dose-only effect, or another doubt; inactive = no such curve, though single readings can be large; an effect the other way counts as inactive or inconclusive.
# Columns and labels:
# [1] = biological target: Cellular tumor antigen p53 (Homo sapiens) (UniProt P04637); test: Primary qHTS for small molecule compounds that upregulate eGFP-tagged delta133p53alpha (in N-terminal) cells. (AID 2060322); conditions: NCI-H358 eGFP-delta133p53alpha fluorescence, 24 h; activation: hits give high values; note: nearly all actives have a fitted effect of over 75% in size; note: potency is the fitted concentration of half-maximal effect
# Outline: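 NCI-H358 cells pre-induced 24 h with 10 ng/ml doxycycline to express N-terminal eGFP-delta133p53alpha, then dosed 24 h at 37C without doxycycline; fixed, Hoechst-stained, GFP intensity by laser scanning cytometry, normalized to DMSO (0%) and 57.5 uM 5-azacytidine (100%).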
# [2] = biological target: Aldehyde dehydrogenase, mitochondrial (Homo sapiens) (UniProt P05091); test: qHTS for Inhibitors of the Aldehyde Dehydrogenase Family (ALDH2) Primary screen (AID 2061308); conditions: ALDH2 enzyme inhibition qHTS, 1536-well; series mostly up to 56 µM; note: nearly all actives have a fitted effect of over 55% in size
# [3] = biological target: Retinaldehyde dehydrogenase 3 (Homo sapiens) (UniProt P47895); test: qHTS for Inhibitors of the Aldehyde Dehydrogenase Family (ALDH1A3) Primary screen (AID 2061315); conditions: ALDH inhibition qHTS; series mostly up to 56 µM
# Cellular tumor antigen p53 (Homo sapiens), sequence (P04637 whole entry, looked up): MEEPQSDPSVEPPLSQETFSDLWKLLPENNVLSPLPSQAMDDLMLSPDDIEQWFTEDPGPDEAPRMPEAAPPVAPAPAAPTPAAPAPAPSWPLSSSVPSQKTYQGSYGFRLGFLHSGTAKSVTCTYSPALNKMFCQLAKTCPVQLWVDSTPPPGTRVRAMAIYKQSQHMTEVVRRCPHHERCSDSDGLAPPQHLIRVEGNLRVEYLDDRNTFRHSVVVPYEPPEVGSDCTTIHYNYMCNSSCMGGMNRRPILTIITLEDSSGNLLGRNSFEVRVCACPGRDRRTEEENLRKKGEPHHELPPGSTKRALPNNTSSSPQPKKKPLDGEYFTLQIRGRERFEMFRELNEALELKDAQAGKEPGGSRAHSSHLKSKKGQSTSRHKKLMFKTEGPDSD
Structure (SMILES),activation [1],"activity change, negative = inhibition [2]","activity change, negative = inhibition [3]",Potency [2],Potency [3],Potency [1]
C1CCC[C@H]2CCCN3CC[C@@H](CCCCCC[C@@H]4CCCN5CC[C@@H](CC1)O[C@@H]45)O[C@@H]23,-4.33%,3.01% [at 0.092 µM],-7.72% [at 0.092 µM],–,–,–
COc1ccc(CNC(=O)c2cc(-c3cncc(C)c3)ncc2-c2nccs2)nc1OC,0.477%,–,–,inactive,inactive,–
C=C1CC2[C@@]3(C)C=CC(=O)C(C)(C)C3=C(O)C(=O)[C@@]2(C)C2(C(=O)OC)C(=O)C(C)OC(=O)[C@@]12C (stereo partly specified),-3.82%,–,–,inactive,inactive,–
CC1CCC2(C(=O)O)CCC3(C)C(=CCC4C5(C)CCC(OC(=O)/C=C/c6ccccc6)C(C)(C)C5CCC43C)C2C1C (stereo unspecified),-8.4%,–,–,inactive,inactive,–
O=C(Nc1nc2cc(C(F)(F)F)cc(NC3CC3)n2n1)c1cccnc1,–,–,–,inactive,inactive,4.78 µM (active)
CC12CCC3c4ccc(OC5OC(C(=O)O)C(O)C(O)C5O)cc4CCC3C1CCC2O (stereo unspecified),11.7%,–,–,inactive,inactive,–
C=C1CO[C@@]2(O[C@H]3CC4C5CC=C6C[C@@H](O)C[C@@H](O[C@@H]7OC[C@H](O)[C@H](O[C@@H]8OC[C@@H](O)[C@H](O)[C@H]8O)[C@H]7O[C@@H]7O[C@@H](C)[C@H](OC(C)=O)[C@@H](OC(C)=O)[C@H]7OC(C)=O)[C@]6(C)C5CC[C@]4(C)[C@@H]3[C@@H]2C)[C@@H](O)[C@H]1OC1OC(C)C(O)C(O)C1O (stereo partly specified),-6.87%,8.25% [at 11.2 µM],-6.16% [at 11.2 µM],–,–,–
CC1(C)CC[C@]2(C(=O)O[C@@H]3O[C@H](CO)[C@@H](O)[C@H](O)[C@H]3O)CC[C@]3(C)C(=CCC4[C@@]5(C)CC[C@H](O[C@@H]6O[C@H](C(=O)O)[C@@H](O[C@@H]7O[C@H](CO)[C@@H](O)[C@H](O)[C@H]7O)[C@H](O)[C@H]6O)C(C)(C)C5CC[C@]43C)C2C1 (stereo partly specified),-26.7%,–,–,inactive,inactive,–
C/C(=C/CO)CCC1C(C)CCC2C(C)(C)CCCC12C (stereo unspecified),-9.92%,–,–,inactive,inactive,–
C[C@@H]1O[C@@H](O[C@H]2[C@H](OC(=O)[C@]34CCC(C)(C)C[C@H]3C3=CCC5[C@@]6(C)CC[C@H](O[C@@H]7O[C@H](CO[C@@H]8OC[C@H](O)[C@H](O)[C@H]8O)[C@@H](O)[C@H](O)[C@H]7O)C(C)(C)C6CC[C@@]5(C)[C@]3(C)C[C@H]4O)OC[C@@H](O)[C@@H]2O)[C@H](O)[C@H](O[C@@H]2OC[C@](O)(CO)[C@H]2O)[C@H]1O[C@@H]1OC[C@H](O)[C@H](O[C@@H]2OC[C@@H](O)[C@H](O)[C@H]2O)[C@H]1O (stereo partly specified),5.36%,7.19% [at 11.2 µM],10.7% [at 11.2 µM],–,–,–
C[C@@H]1C[C@H]2O[C@@H]2/C=C\C=C\C(=O)Cc2c(Cl)c(O)cc(O)c2C(=O)O1,–,–,–,inactive,inactive,4.53 µM (active)
COc1cc2c(c(OC)c1O)C(c1ccc(O)cc1)C1C(=O)OC3C(COC(=O)C1=C2)OC(CO)(OC1OC(COC(=O)/C=C/c2ccc(OC4OC(C)C(O)C(O)C4O)cc2)C(O)C(O)C1O)C3O (stereo unspecified),23.2%,–,–,inactive,inactive,–
OCC(CO)(CO)NCC(O)Cn1c2ccc(Cl)cc2c2cc(Cl)ccc21 (stereo unspecified),–,–,–,inactive,inactive,23.9 µM (active)
CC[C@@H](O)C[C@@H]1C(C)=C[C@@H]2CCCC[C@@H]2[C@@]1(C)C(=O)O,-6.87%,–,–,inactive,inactive,–
CCN(CC)c1ccc2c(O)c(C=Nc3ccc(CC(=O)O)c(-c4c5c(nc6ccccc46)CCC(C(=O)NN)C5)c3)c(=O)oc2c1 (stereo unspecified),–,–,–,inactive,inactive,5.36 µM (active)
N[C@H]1CN(c2c(F)cc3c(=O)c(C(=O)O)cn(C4C[C@@H]4F)c3c2Cl)CC12CC2 (stereo partly specified),-26%,–,–,inactive,inactive,–
CC(=O)O[C@@H]1[C@H](O[C@@H]2O[C@@H](CO)[C@H](O)[C@H]2O)[C@@H](O[C@@H]2O[C@@H](C)[C@H](O[C@@H]3OC[C@@H](O)[C@H](O)[C@H]3O)[C@@H](O)[C@H]2O)[C@H](OC(=O)[C@]23CCC(C)(C)C[C@H]2C2=CCC4[C@@]5(C)CC[C@H](O[C@@H]6O[C@H](C(=O)O)[C@@H](O)[C@H](O)[C@H]6O[C@@H]6O[C@H](CO)[C@H](O)[C@H](O)[C@H]6O)[C@@](C)(C=O)C5CC[C@@]4(C)[C@]2(C)C[C@H]3O)O[C@@H]1C (stereo partly specified),0.893%,-0.326% [at 11.2 µM],-1.8% [at 11.2 µM],–,–,–

# Source: PubChem BioAssay (NCATS)
